The test system of assay [1] is Staphylococcus aureus. To be noted: Concentration 20 uM; ASSAY_TEST Inhibition of Bacterial Growth; detection method Absorption (OD600); MEDIA CAMHB; plate type 384well; NBS; CORNING #3640; time 18 hr.
Assay [2] deals with Escherichia coli. To be noted: Concentration 20 uM; ASSAY_TEST Inhibition of Bacterial Growth; detection method Absorption (OD600); MEDIA CAMHB; plate type 384well; NBS; CORNING #3640; time 18 hr.

What is called Inhibition is the change of the read-out against control, counted positive when it falls.

Each structure is given as a SMILES string. Potency and affinity values are given separately.

Regarding `O=C(NC1CCCCC1)N1CCN(Cc2ccc3c(c2)OCO3)CC1`, the Inhibition in assay [1] is 15.03%; in assay [2] it was 4.44%.

For `Cc1ccccc1CN1CCC(O)(c2ccc(Cl)c(C(F)(F)F)c2)CC1`, the Inhibition is reported as 17.37% in assay [1] and 4.77% in assay [2].

With `O=C(Nc1nc(-c2ccccn2)cs1)C1CC1c1ccccc1F` (stereo not given), the Inhibition is reported as 16.77% in assay [1] and 3.89% in assay [2].

Consider `O=C(Nc1c(O)cccc1-c1nc2c(C(=O)O)cccc2o1)c1cc(-c2ccccc2)on1`, for which the Inhibition in assay [1] is 0.11%; in assay [2], -12.15%.

Take `COc1cc(C(F)(F)F)nc2ccc(C)c(N)c12`: the values for the Inhibition in assay [1] and in assay [2] were 15.64% and 5.11%, respectively.

With `CC[C@H](CO)NCCN[C@H](CC)CO.Cl.Cl`, the Inhibition is reported as 13.87% in assay [1] and -1.24% in assay [2].

Regarding `CC(C)c1ncc(-c2ccncc2)c([C@H]2CC[C@H](CNC(=O)c3cccnc3)CC2)n1`, the Inhibition in assay [1] is on record as 19.09%; in assay [2], 13.72%.

Regarding `O=S(=O)(c1ccc(Cl)cc1)N1CCN(C(=S)NCc2ccco2)CC1`, the Inhibition in assay [1] is given as 6.19%; in assay [2] it was -1.38%.

With `COc1ccc2nc(C)cc(OCC(=O)NCc3ccccc3)c2c1`, the Inhibition in assay [1] came out at 12.19%; in assay [2], 7.22%.

With `Nc1ncc(-c2ccc(C(F)(F)F)nc2)cc1-c1ccc(C(F)(F)F)nc1`, the Inhibition in assay [1] is 3.63%; in assay [2], 7.53%.

Take `COc1cc(C2=NCCN2)ccc1-c1cn(-c2cccc(C3=NCCN3)c2)nn1`: the values for the Inhibition in assay [1] and in assay [2] were 19.96% and 14.41%, respectively.

Take `CCc1nc2ccc(C(=O)NCc3ccc4c(c3)OCO4)cn2c1N(C)Cc1cccs1`: the Inhibition in assay [1] is reported as 4.69%; in assay [2], -1.74%.

In the case of `O=C(Nc1nnc(S)s1)c1cc(Br)ccc1Cl`, the Inhibition in assay [1] is listed as 0.16%; in assay [2], 4.27%.

As for `O=C(Nc1nc(-c2ccccn2)cs1)c1cncn1-c1ccccc1`, the Inhibition turned out to be 8.38% in assay [1] and 5.73% in assay [2].

With `FC(F)(F)c1ccc(N(c2cccnc2)C2CCN(c3ccc(C(F)(F)F)cn3)CC2)cc1`, the Inhibition in assay [1] amounted to 14.25%; in assay [2] it was 5.86%.

Consider `Cl.O=C(Nc1ccc(N2CCNCC2)nc1)c1oc(-c2ccccc2)nc1C(F)(F)F`, for which the Inhibition was determined as 15.48% in assay [1] and 0.64% in assay [2].

On to `Cc1ccc2[nH]c(C3CCCNC3)c(-c3ccncc3)c2c1.Cl.Cl` (stereo not given), for which the results for the Inhibition in assay [1] and in assay [2] were 42.59% and 2.54%, respectively.

Turning to `COc1cccc2c(C)nc(N=C(N)N)nc12.O=C(O)C(F)(F)F.O=C(O)C(F)(F)F`, the Inhibition in assay [1] stood at 15.44%; in assay [2] it was 7.95%.

For `CC(C)(C)c1cc(C(=O)Nc2cccnc2)cc(C(=O)Nc2cccnc2)c1`, the Inhibition in assay [1] came out at 15.23%; in assay [2], 6.88%.

In the case of `CNc1snc(C)c1C(=O)NCCOc1ccc(OC)cc1`, the Inhibition is 18.31% in assay [1] and 5.8% in assay [2].

As for `Nc1nccc2ccc(-c3ccc4nccn4c3)cc12`, the Inhibition in assay [1] was determined as 24.43%; in assay [2], 1.05%.

As to `O=C(NC1CC1)c1ccc(N2CCC(Cc3ccccc3)CC2)nc1`, the Inhibition amounted to 20.17% in assay [1] and 11.23% in assay [2].

Consider `CCCCc1ccc(NC(=O)Nc2ccc(O[C@H]3CCCC[C@@H]3N(C)c3ccccc3)c(F)c2)cc1`, for which the Inhibition in assay [1] turned out to be 12.12%; in assay [2], 9.29%.

Regarding `CC(C)(C)OC(=O)N1CCN(c2cc(-c3ccc(Oc4ccccc4)cc3)n[nH]2)CC1`, the Inhibition in assay [1] was 17.78%; in assay [2] it was 7.28%.

As to `CCCCN(CCCC)c1c(C#N)cc(S(=O)(=O)Nc2ccccc2)cc1C#N`, the Inhibition is reported as 3.78% in assay [1] and -2.29% in assay [2].

Regarding `CC(C)(C)CN1C(=O)C(c2ccccc2)(c2ccccc2)N=C1N`, the Inhibition in assay [1] was found to be 17.09%; in assay [2] it was 4.18%.

In the case of `CC(C)(CN)c1nc(-c2ccc(Cl)c(O)c2)c(-c2ccnc(N)n2)[nH]1.O=C(O)C(F)(F)F.O=C(O)C(F)(F)F`, the values for the Inhibition in assay [1] and in assay [2] were 18.2% and 12.46%, respectively.

Take `CCOc1ccc(OCC(=O)Nc2cc(C)cc(C)c2)cc1`: the values for the Inhibition in assay [1] and in assay [2] were 14.06% and 3.81%, respectively.

For the compound `c1ccc(Oc2ccc(-c3cc(CN4CCOCC4)[nH]n3)cc2)cc1`, the Inhibition worked out at 15.12% in assay [1] and 2.47% in assay [2].

Regarding `CC(Oc1ccccc1)C(=O)Nc1nc(-c2ccccn2)cs1` (stereo not given), the Inhibition in assay [1] is listed as 40.18%; in assay [2], -10.82%.

With `O=C(Nc1cccc(Cl)c1)c1cnc(N2CCN(c3ccncc3)CC2)c(Cl)c1`, the Inhibition in assay [1] was determined as 19.29%; in assay [2], 6.8%.

On to `COc1ccc(-c2cc(NC(=O)c3ccc(F)cc3Cl)ccc2OC)cc1`, for which the figures for the Inhibition in assay [1] and in assay [2] were 17.79% and 8.24%, respectively.

On to `O=C(N[C@H](Cc1ccccc1)C(=O)Nc1ccccc1N1CCOCC1)c1cccs1`, for which the figures for the Inhibition in assay [1] and in assay [2] were 14.16% and 8.05%, respectively.

Take `O=C1Nc2ccc(Br)cc2C12NCCc1c2[nH]c2ccccc12` (stereo not given): the figures for the Inhibition in assay [1] and in assay [2] were 8.87% and 4.53%, respectively.

In the case of `COc1ccc(N(CCc2cccc(C)n2)C(=O)C2CCCCC2)cc1`, the Inhibition in assay [1] is reported as 4%; in assay [2] it was 3.67%.

The record behind these values is ChEMBL document CHEMBL4513149, “CO-ADD screening of MMV (CH) - MMV compounds” (2021).
